Several values for one entry are separate records, joined by “and”; a condition that tells them apart may be missing. Equal entries are not always repeated. The campaign covered roughly 260,000 compounds. About 1,500 (0.58%) were called active. Not shown: some 5% with an inconclusive outcome.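 How the source made its calls: active means inhibition above a set limit at one or more doses, reproduced on every date tested; inconclusive means results disagree between test dates, or hit never tested in dose response; inactive means the rest.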 The list is a sample of the results. Measured potencies and affinities stand elsewhere.
Target: Virion infectivity factor (Human immunodeficiency virus type 1 group M subtype B (isolate BH10)) + Virion infectivity factor (Human immunodeficiency virus type 1 group M subtype B (isolate BRU/LAI)) + Virion infectivity factor (Human immunodeficiency virus type 1 group M subtype B (isolate PCV12)) + Virion infectivity factor (Human immunodeficiency virus type 1 group M subtype B (isolate HXB2)) + DNA dC->dU-editing enzyme APOBEC-3G (Homo sapiens) (UniProt P69720+P69721+P69722+P69723+Q9HC16)
Assay: inhibitors of Vif binding to APOBEC3G peptide, primary screen, biochemical, TR-FRET, GST-Vif 1-94, biotin-A3G peptide, dose response retest (AID 1117319);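 further: Vif residues 1-94 fused to GST binding biotinylated APOBEC3G peptide 110-148; 0% = full assay without inhibitor and 100% = GST in place of GST-Vif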
Details: hits give high values

inhibition, inactive:
CCOC(=O)c1cc(-c2cccs2)[nH]n1 3.68%, O=C1C(c2ccccc2)c2ccccc2N1Cc1ccccc1 (stereo not drawn) -2.08%, CCOc1ccc(OCCn2ccnc2)cc1 -0.21%, Cc1nc2ccc(NS(=O)(=O)c3cccc([N+](=O)[O-])c3)cc2s1 -2.07%, Cc1nc2ccc(NC(=O)NCCCO)cc2s1 -2.1%, OCCCNC(=S)Nc1ccc2nc(-c3ccccn3)c(-c3ccccn3)nc2c1 16.7%, COCCNC(=O)Nc1ccc2nc(-c3cccs3)c(-c3cccs3)nc2c1 13.9%, O=C(NCCO)Nc1ccc2nsnc2c1 13.2%, O=C(Nc1ccc2nc(-c3cccs3)c(-c3cccs3)nc2c1)NC1CC1 -3.31%, O=C(Nc1ccc(N2CCOCC2)cc1)Nc1ccc2nc(-c3ccco3)c(-c3ccco3)nc2c1 16%, O=C(Nc1ccc2nsnc2c1)NC1CCCCC1 -12.3%, COCCNC(=O)Nc1ccc2nc(C)sc2c1 3.2%, COc1cc2[nH]c(=O)c(C(=O)NCc3ccc(C)cc3)c(O)c2cc1OC -8.1%, O=C1NC[C@H](c2ccccc2)N(CCc2cc(C(F)(F)F)cc(C(F)(F)F)c2)C1=O -3.13%, COC(=O)c1sc2nc(C)c([N+](=O)[O-])c(C)c2c1N 6.2%, CC(C)c1nnc(NC(=O)CC(=O)Nc2ccccc2C(=O)O)s1 15.4%, CCOC(=O)c1c(NC(=O)COC(=O)CCOc2ccc(OCC)cc2)sc(C(=O)N(C)C)c1C -2.2%, Cc1nc(CC(=O)Nc2nccs2)cs1 -1.06%, COC(=O)C1=C(C(=O)OC)[C@@H]2Nc3ccccc3[C@@]23C[C@@H](C(=O)OC)N=C3N1 0.57%, CN(CC(=O)Nc1ccccc1N1CCOCC1)S(=O)(=O)c1ccc(F)cc1 4.33%, O=C(c1ccc(Cl)cc1)c1cnc(-c2ccc(Cl)cc2)s1 -4.73%, O=C(CCCCl)Nc1c2c(nn1-c1ccccc1)CSC2 -3.73%, Cc1cc2nc(C3CCN(Cc4nnnn4Cc4cccs4)CC3)[nH]c2cc1C 1.05%, COC(=O)C1CC(c2ccccc2)N(c2ccccc2)O1 (stereo not drawn) -1.63%, CS(=O)(=O)N1CCCC(C(=O)NCCN2CCC(Cc3ccccc3)CC2)C1 (stereo not drawn) -4.71%, CS(=O)(=O)N1CCCC(C(=O)NCCCN2CCN(Cc3ccccc3)CC2)C1 (stereo not drawn) 8.72%, COc1ccccc1/C=C/C(=O)OCC(=O)Nc1ccccc1Sc1ccccc1 -5.26%, Cc1cc(C(=O)N(C)Cc2c(F)cccc2Cl)c2ccccc2n1 -2.57%, Cc1ccc(S(=O)(=O)CCC(=O)OCc2cc(C)ccc2C)cc1 4.12%, Cc1cc(C(=O)CSc2ncccn2)c(C)n1Cc1ccco1 -2.83%, CCn1c(C)cc(C(=O)CSc2nnc(-c3ccco3)o2)c1C 6.55%, COc1cccc(/C=C/C(=O)OCC(=O)Nc2cc(S(=O)(=O)N3CCOCC3)ccc2C)c1 -9.36%, CCN(CC(=O)NCc1cccs1)C(=O)c1ccc(S(=O)(=O)Nc2ccccc2Cl)cc1 1.56%, CC(=O)Nc1cccc(NC(=O)COc2ccccc2C)c1 -7.35%, Cc1noc(C)c1COc1cccc(C(=O)N(C)Cc2cccs2)c1 -1.46%, CC1(C)CC(=O)C(N=Nc2ccc(OC(F)F)cc2)=C(O)C1 12.4%, COc1ccc2c(c1O)C(=O)c1ccccc1C2=O 23.1%, Cc1cccc(NC(=O)c2ccc(C)c(S(=O)(=O)N3CCCCC3)c2)n1 2.93%, Cc1ccccc1NC(=O)COC(=O)c1cc(=O)c2ccccc2o1 -5.37%, Oc1ccc(/C=N/N=C/c2ccc(O)cc2)cc1 4.98%, Oc1ccc(/C=N/N(c2ccccc2)c2ccccc2)cc1O 26.2%, CC(=O)Nc1ccc(N=Cc2ccc(OCc3ccccc3)cc2)cc1 21.2%, NC(N)=N/N=C/c1ccc(OCc2ccccc2)cc1 -2.74%, COc1ccc(/C=N/N=C/c2ccc(OC)c(O)c2)cc1O -4.01%, O=Cc1ccc(O)c(O)c1 0.2%, Cc1nc(SC(C)C(=O)c2c(N)n(C)c(=O)n(C)c2=O)c2c(C)c(C)sc2n1 (stereo not drawn) -0.67%, CCOc1ccc(NC(=O)C(C)Sc2nnnn2C)cc1 (stereo not drawn) 0.56%, COc1cccc(NC(=O)CN(C)C(=O)CN2C(=O)NC(C)(c3ccc4ccccc4c3)C2=O)c1 (stereo not drawn) 9.34%, Cc1ccc(C)c(NS(=O)(=O)c2ccc(OCC(=O)N3CCCC3)cc2)c1 1.52%, CS(=O)(=O)c1ccc(C(=O)OCC(=O)NC(=O)Cc2ccccc2)cc1 -0.73%, COc1ccc(-n2c(SCC(C)=O)nc3sc(C)c(C)c3c2=O)cc1 -12.1%, CC(C)(C)c1c(Cl)c(O)c(-c2ccccc2)c(=O)n1-c1ccccc1 11.4%, CCN(c1ccccc1)S(=O)(=O)c1ccc2c(c1)N(C(C)=O)CCS2 -1.04%, COc1ccccc1-c1nn(-c2ccccc2)cc1C(=O)NCC(c1ccco1)N1CCCC1 (stereo not drawn) 1.07%, CCOC(=O)N1CCN(S(=O)(=O)c2ccc(OC)c(Cl)c2Cl)CC1 3.84%, Fc1ccc2c(c1)c1n[nH]c(=S)nc1n2CCc1ccccc1 0.89%, O=C1C=C(Nc2ccccc2)C(=O)c2ccccc21 1.37%, O=C(Nc1ccc2c(c1)C(=O)c1ccccc1-2)c1ccccc1 4.11%, NC(Cc1ccc2nonc2c1)C(=O)O (stereo not drawn) 17.1%, O=C(c1ccccc1)N(Nc1ccccc1)c1ccccc1 11.5%, CC(C)C(=O)NN(C(=O)c1ccccc1)c1ccccc1 -2.08%, COc1ccc2cc(C#N)c(Nc3cccc(F)c3)nc2c1 -0.27%, S=c1[nH]nc(NC2CCCCC2)s1 2.41%, COc1cc(C2Nc3ccccc3C(=O)N2c2ccccc2OC)ccc1O (stereo not drawn) -3.51%, CCOc1cc(C2Nc3ccccc3C(=O)N2c2ccccc2)ccc1O (stereo not drawn) 24.7%, CCCCOC(=O)c1cccc(NC(=O)CCC(=O)O)c1 -3.12%, NC(=O)c1ncc(C(F)(F)F)cc1Oc1cccnc1 -3.05%, CCN(C(=O)COC(=O)CNC(=O)c1ccc2ccccc2c1)C1CCS(=O)(=O)C1 (stereo not drawn) 11.8%, CCc1ccc(NC(=O)C2CCN(S(C)(=O)=O)CC2)cc1 -4.22%, Cc1ccc(NC(=O)C2CC3CCC2C3)c(Br)c1 (stereo not drawn) -0.68%, COc1ccc(NC(=O)C(NC(C)=O)C(=O)NCc2ccccc2OC)cc1 (stereo not drawn) 19.8%, Oc1cccc2cc3cccc(O)c3c(O)c12 -5.93%, COc1cc2cccc(OC)c(=O)c2c(O)c1OC 4.6%, CCOC(=O)c1sc(NC(=O)Nc2ccc(F)cc2)nc1C 24.7%, Nc1ccc(N2CCCCC2)c(Cl)c1 19.8%, Clc1ccccc1CN1CCN(c2ncccn2)CC1 -5.95%, CC1CCC2(CC1)NC(=O)N(CC(=O)NCc1ccc(Cl)cc1)C2=O (stereo not drawn) -14%, O=C(CNC(=O)c1ccc(Br)cc1)N/N=C/c1ccc[nH]1 -7.5%, Cc1nc2ccccc2c(-c2ccccc2)c1CC(=O)O -8.12%, Cc1nc2ccccc2n1CC(=O)c1ccccc1 6.29%, CCOC(=O)c1cnc2c(cnn2C)c1Cl 6.51%, COc1cc(OC)c(-c2oc3ccccc3c(=O)c2O)c(OC)c1 4.4%, COc1cc(OC)c2c(c1)OC(c1ccc(OC)c(OC)c1)C(O)C2=O (stereo not drawn) 5.17%, COc1ccc(C(=O)OCCN=C2NS(=O)(=O)c3ccccc32)cc1OC 0.81%, CC12CCCc3c(O)cc(=O)n(c31)-c1ccccc12 (stereo not drawn) 0.05%, O=C(NN1C(=O)/C(=C/C=C/c2ccccc2)SC1=S)c1ccncc1 10.1%, CC(/C=C1\SC(=S)N(NS(=O)(=O)c2ccccc2)C1=O)=C\c1ccccc1 -6.38%, COc1cc(/C=C2\SC(=S)N(NC(=O)c3ccccc3O)C2=O)ccc1O 5.15%, Cn1cccc1/C=C1\SC(=S)N(NC(=O)c2ccccc2O)C1=O 27.8%, O=C(NN1C(=O)/C(=C/c2cccs2)SC1=S)c1ccncc1 -1.89%, O=C1/C(=C/c2cccs2)SC(=S)N1NS(=O)(=O)c1ccccc1 -2.36%, Cc1c(C(=O)NCc2ccccn2)sc2nc(-c3ccc(F)cc3)cn12 0.67%, Cc1ccc(NC(=O)CC2C(=O)NC3CCCCC3N2C(=O)c2ccc(F)cc2)cc1C (stereo not drawn) 1.01% and 26.2%, Cc1nn(Cc2cccc(Oc3ccccc3)c2)c(C)c1NC(=O)NC12CC3CC(CC(C3)C1)C2 -5.96%, Clc1ccc(CSc2cc3c(nn2)-c2ccccc2CC3)cc1Cl -6.32%, CC1(C(=O)OCC(=O)Nc2ccccc2Cl)CC1(Cl)Cl (stereo not drawn) -10.2%, Cc1c(Cl)ccc(S(=O)(=O)NCCN2CCOCC2)c1Cl 6.83%, O=CN1CCN(C2CC(=O)N(c3ccc(Br)cc3)C2=O)CC1 (stereo not drawn) 22.2%
